Screening data as filed in PubChem BioAssay.
Rows were chosen to be rich in hits. Some 3% of all compounds tested hit in one or more screens of this group.
Mcl1 Bid PPI: disrupts binding of human Mcl-1 to Bid peptide; Q07820; inhibition, % at 21.7 µM; 0.97% of 220,000 active; TR-FRET Mcl-1/Bid-Dy647 peptide binding, 1536-well; AID 1021;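 active = compounds that cut the binding signal by more than half at the single screening dose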;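 also: His-tagged Mcl-1 with europium anti-His antibody binding Bid BH3 peptide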
Target sequence (Q07820 whole entry, looked up): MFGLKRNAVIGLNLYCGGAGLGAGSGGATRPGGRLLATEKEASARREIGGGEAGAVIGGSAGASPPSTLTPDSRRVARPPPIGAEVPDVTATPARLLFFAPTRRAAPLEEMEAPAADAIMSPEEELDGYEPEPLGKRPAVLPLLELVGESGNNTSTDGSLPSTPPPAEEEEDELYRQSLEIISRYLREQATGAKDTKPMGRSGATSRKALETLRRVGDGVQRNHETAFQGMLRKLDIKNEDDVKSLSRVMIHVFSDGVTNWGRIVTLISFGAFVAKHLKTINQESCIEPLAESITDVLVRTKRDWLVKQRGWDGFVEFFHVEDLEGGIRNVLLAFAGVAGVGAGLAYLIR
Arbovirus anti: antivirals against arbovirus infection. arbovirus infection cell-based antiviral screen. inhibition, % at 10 µM. 0.37% of 200,000 active; in the data active = inhibition above about 30%
Mcl1 Noxa PPI: Mcl-1/Noxa interaction inhibition; Q07820; TR-FRET Mcl-1/Noxa peptide binding, 2 h; inhibition, % at 21.7 µM; 1.5% of 220,000 active; AID 1022;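 active = compounds that cut the protein-peptide binding signal by more than 50% relative to plate controls in a single-dose test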;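 also: His-tagged Mcl-1 with rhodamine Noxa BH3 peptide and terbium anti-His antibody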
Bim-Mcl-1: human Bim-Mcl-1 interaction inhibition; Q07820; Bead-based flow cytometry, Bim peptide-Mcl-1 binding; inhibition, % at 10 µM; 0.1% of 190,000 active; in the data active = inhibition above about 40%
14-3-3 Bad PPI: disrupts binding of bovine 14-3-3 zeta to phospho-Bad peptide; P63103; TR-FRET 14-3-3zeta/Dy647-pBad peptide displacement, 1 h; 0.71% of 220,000 active; inhibition, % at 21.7 µM;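 active = inhibition above about 70%, limit read from the data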
Target sequence (P63103 whole entry, looked up): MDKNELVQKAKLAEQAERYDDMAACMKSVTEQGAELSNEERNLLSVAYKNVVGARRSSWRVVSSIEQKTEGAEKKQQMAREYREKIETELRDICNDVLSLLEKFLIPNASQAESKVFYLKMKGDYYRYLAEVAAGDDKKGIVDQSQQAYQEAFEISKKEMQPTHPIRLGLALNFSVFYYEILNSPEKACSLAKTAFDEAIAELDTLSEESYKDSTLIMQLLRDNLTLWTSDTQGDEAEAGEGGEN
Large screens that a line does not name were inactive; [ ] = dose if it differs, or a comment.

COc1ccc(NC(=S)N/N=C/c2cccn2Cc2ccc(F)cc2)cc1	none
CC(C)COc1ccc(C(=O)Nc2sc3c(c2C(=O)O)CC(C)(C)OC3)cc1	Arbovirus anti 61
O=C(COC(=O)c1ccccc1[N+](=O)[O-])Nc1cc(S(=O)(=O)N2CCOCC2)ccc1N1CCCC1	none
O=[N+]([O-])c1cccc(-c2nc3ccc([N+](=O)[O-])cc3[nH]2)c1	Mcl1 Noxa PPI 58.1
O=[N+]([O-])c1cccc(C2Nc3cccc4cccc(c34)N2)c1	none
COc1ccc(-c2csc3ncn(-c4ccccc4)c(=O)c23)cc1OC	none
Cc1ccc(NC(=O)c2ccccc2OCC(=O)Nc2cccc(Cl)c2C)nc1	none
O=C(CNC(=O)c1ccc(Cl)cc1)NCC(F)(F)F	none
Cc1cc(C(=O)NCCCN(C)C)c2ccccc2n1	Bim-Mcl-1 52
CN(C)S(=O)(=O)c1c(Cl)cccc1Cl	14-3-3 Bad PPI 81.0
O=C(CCCN1C(=O)/C(=C\c2cccc(Br)c2)SC1=S)Nc1cccnc1	Mcl1 Bid PPI 59.4
Cc1cc(C)c2c(N)c(C(=O)Nc3ncc(C)s3)sc2n1	none
COc1ccc(Cn2c(-c3ccc(C)cc3)nc3c(c(=O)c4ccccc4n3C)c2=O)cc1	none
CCCc1nc(SCC(=O)c2ccc(F)cc2)c2ccccc2n1	none
Cc1ccc(S(=O)(=O)N(C)C)cc1NC(=O)COC(=O)c1ccc2c(c1)NC(=O)CS2	none (no result: Arbovirus anti, Bim-Mcl-1)
CC(=O)c1cc(-c2ccc(F)cc2)n(CCC(=O)Nc2cccnc2)c1C	none
CN(C(=O)CSc1nnc(-c2ccc(F)cc2)c2ccccc12)C1CCS(=O)(=O)C1 (centres undefined)	none
O=C(O)C[C@@H]1C(=O)O[C@@H]2C(COC(=O)c3cc(O)c(O)c(O)c3)O[C@@H](OC(=O)c3cc(O)c(O)c(O)c3)[C@@H](OC(=O)c3cc(O)c(O)c4c3[C@H]1[C@H](O)C(=O)O4)[C@H]2OC(=O)c1cc(O)c(O)c(O)c1 (some centres undefined)	Mcl1 Bid PPI 76, Mcl1 Noxa PPI 100, 14-3-3 Bad PPI 81 (no result: Arbovirus anti, Bim-Mcl-1)
CCSc1nc2sc3c(c2c(=O)[nH]1)CCCC3	none
C=C(C)CSc1nc2c(cc1C#N)CCC2	none
Cc1ccc(CSCC(=O)N/N=C/c2sccc2C)cc1	none
CCOC(=O)c1sc2ncn(/N=C/c3ccc(O)c(OC)c3)c(=O)c2c1C	Mcl1 Noxa PPI 53
COCCn1nnnc1CN1CCC(C)CC1	none
CCc1ccc(NC(=O)Cn2cnc3c(=O)n(C)c(=O)n(C)c32)cc1	none
O=c1cc(-c2ccc(O)c(-c3c(O)cc(O)c4c(=O)cc(-c5ccc(O)cc5)oc34)c2)oc2cc(O)cc(O)c12	Mcl1 Noxa PPI 112
O=C1CCC([N+](=O)[O-])C(c2ccc(Cl)cc2)N1 (centres undefined)	none
Cc1ccc(S(=O)(=O)N2CCN(Cc3cc(C(C)C)ccc3O)CC2)cc1	Arbovirus anti 30.4
COc1ccc(/C=C/C(=O)Nc2ccccc2C(F)(F)F)cc1OC	none
O=c1c2c([N+](=O)[O-])cc([N+](=O)[O-])cc2sn1-c1ccc(Br)cc1	Mcl1 Noxa PPI 91
CCN(CC)CCNC(=O)/C(=C/c1cn(C)c2ccccc12)NC(=O)c1ccc(OC)c(OC)c1	Mcl1 Bid PPI 94.7 (no result: Arbovirus anti, Bim-Mcl-1)
CCc1cc(N2CCOCC2)cc2c1[nH]c1ccccc12	Mcl1 Noxa PPI 70
CCOC(=O)CSc1ccc(-c2nc3ccccc3[nH]2)cn1	Mcl1 Noxa PPI 51.1
COc1ccccc1N1CCN(C(=O)CCc2c[nH]c3ccccc23)CC1	none
Cc1ccc2oc(C(F)(F)C(F)F)cc(=O)c2c1	Mcl1 Bid PPI 87.6 (no result: Arbovirus anti, Bim-Mcl-1)
COc1cc(/C=C(\C#N)c2[nH]nc(N)c2C#N)cc(OC)c1O	Mcl1 Noxa PPI 56
COc1ccc(-c2cc3ccccc3oc2=O)cc1NC(=O)c1ccc(Br)o1	Mcl1 Bid PPI 60
O=[N+]([O-])c1ccc(NC(=S)NCCc2ccc(F)cc2)cc1	Mcl1 Noxa PPI 52
Cc1oc2c(O)c(O)ccc2c(=O)c1-c1cnn(-c2ccccc2)c1	Mcl1 Noxa PPI 56
CN1CCN(C(c2ccccn2)c2cc(Cl)c3cccnc3c2O)CC1 (centres undefined)	none
COc1ccc(C2NC(=O)N(C)C3=C2C(=O)CC(C)(C)C3)cc1OC (centres undefined)	none
Cc1ccc(OCC(=O)N/N=C/c2cccn2C)cc1	14-3-3 Bad PPI 70
CC1(C)Cc2c(sc(NC(=O)c3ccccc3)c2C(=O)O)CO1	none
Cc1ccc(S(=O)(=O)N(Cc2cc3ccccc3[nH]c2=O)c2cccc(C)c2)cc1	none (no result: Arbovirus anti, Bim-Mcl-1)
COCCn1nnnc1CN1CCOCC1	14-3-3 Bad PPI 74.6
CCCCCOc1ccc(C2C(C(C)=O)=C(C)Nc3ncnn32)cc1OC (centres undefined)	none
Cc1ccc2nc(-c3ccc(SCC(=O)Nc4nnc(C)s4)nc3)[nH]c2c1	Mcl1 Bid PPI 70.1, Mcl1 Noxa PPI 68.2
CC(=O)c1csc(Nc2ccccc2Cl)n1	14-3-3 Bad PPI 90 (no result: Arbovirus anti, Bim-Mcl-1)
Cc1cccc(N=Cc2[nH]c3ccc(Br)c(Cl)c3c2O)c1	Mcl1 Noxa PPI 62.0
O=C(/C=C/c1cn(-c2ccccc2)nc1-c1cccnc1)NCCN1CCOCC1	14-3-3 Bad PPI 85.1
CCN=c1scc(-c2cccs2)n1/N=C/c1cc(OC)ccc1O	none
O=c1[nH][nH]c2cc(=O)n(-c3ccc(Cl)cc3)nc12	14-3-3 Bad PPI 92.0
CC(=NCCCn1ccnc1)c1c(C)[nH]n(-c2ccc([N+](=O)[O-])cc2)c1=O	none
O=C(Nc1ccc([N+](=O)[O-])cc1)Nc1ccc(N2CCOCC2)c2nonc12	Mcl1 Noxa PPI 94
Cc1ccnc(NC(=O)CCC(=O)N(CC(=O)NC2CCCCC2)Cc2cccs2)c1	none
COc1ccc(-c2cc3ccccc3oc2=O)cc1NC(=O)c1ccc([N+](=O)[O-])o1	Mcl1 Bid PPI 65, 14-3-3 Bad PPI 80[fluorescence artefact?]
COc1ccccc1C1C2C(=O)N(c3ccccc3)C(=O)C2ON1c1ccccc1 (centres undefined)	none
Cc1cccc(C)c1NC(=S)/C(=C(\[O-])c1cccs1)[n+]1ccccc1	none
O=C(Oc1cccc2c(=O)[nH]ccc12)c1ccccc1	14-3-3 Bad PPI 78
O=C1C(Cl)=C(NCCCO)C(=O)c2ccccc21	none
COc1ccc2nc(NC(=O)CSc3ccccc3)sc2c1	none
COc1ccccc1N1C(=O)C2CC(C)=C(C)CC2C1=O (centres undefined)	none
O=[N+]([O-])c1ccc(O)c(C=Nc2ccc3nc(-c4ccccc4)[nH]c3c2)c1	Mcl1 Bid PPI 63.3, Mcl1 Noxa PPI 62.4
COc1ccc2nc(-c3ccccc3)[nH]c2c1	none
O=[N+]([O-])c1cc(/C=N\O)ccc1Oc1ccc(F)cc1	14-3-3 Bad PPI 84.5
Cc1[nH]c2ccccc2c1/C=N/Nc1cccc(C(=O)O)c1	none (no result: Arbovirus anti, Bim-Mcl-1)
CCC(C)N(C(=O)Cn1nnc2ccccc21)C(C(=O)Nc1ccc(F)cc1)c1cccc(OC)c1 (centres undefined)	none
O=S(=O)(c1ccccc1)N1CCN(Cc2ccccc2C(F)(F)F)CC1	Mcl1 Bid PPI 82.8, 14-3-3 Bad PPI 78.8
O=c1cc(-c2ccc(O)c(O)c2)oc2cc(O)cc(O)c12	Mcl1 Noxa PPI 66 (no result: Arbovirus anti, Bim-Mcl-1)
